# Measured values reported in PubChem BioAssay (EPA / NIEHS).
# Inconclusive results are not listed. The source holds several records for some structures; these can differ, active in one and inactive in another. Active and inactive are the calls of the source. Rule for the calls, unless noted: active = hit-call score of the fitted dose curve at least 0.9, where 1 is the maximum; inactive = score below 0.9.
# What was measured:
# [1] = ATG_NFI_CIS: Attagene CIS-FACTORIAL HepG2 Assay for human Nuclear Factor I (NFI) (AID 2282989); conditions: HepG2 cis-regulatory reporter, NFI response element transcription; actives raise or lower the signal
# Procedure, shortened: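 Multiplexed cis-reporter system in human HepG2 cells reports native TF activity as reporter mRNA induction 24 h post-dose. Fragments labelled with 6-FAM, HpaI-digested and resolved by capillary electrophoresis; activity fitted both directions versus DMSO.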
# [2] = target: Myc proto-oncogene protein (Homo sapiens) (UniProt P01106); assay: ATG_Myc_CIS: Attagene CIS-FACTORIAL HepG2 Assay for human Myelocytomatosis (Myc) Proto-Oncogene Transcription Factor (AID 2282990); conditions: HepG2, Attagene cis-reporter transcription factor activity; actives raise or lower the signal
# Sequence of Myc proto-oncogene protein (Homo sapiens) (P01106 whole entry, looked up, the tested form may be a part): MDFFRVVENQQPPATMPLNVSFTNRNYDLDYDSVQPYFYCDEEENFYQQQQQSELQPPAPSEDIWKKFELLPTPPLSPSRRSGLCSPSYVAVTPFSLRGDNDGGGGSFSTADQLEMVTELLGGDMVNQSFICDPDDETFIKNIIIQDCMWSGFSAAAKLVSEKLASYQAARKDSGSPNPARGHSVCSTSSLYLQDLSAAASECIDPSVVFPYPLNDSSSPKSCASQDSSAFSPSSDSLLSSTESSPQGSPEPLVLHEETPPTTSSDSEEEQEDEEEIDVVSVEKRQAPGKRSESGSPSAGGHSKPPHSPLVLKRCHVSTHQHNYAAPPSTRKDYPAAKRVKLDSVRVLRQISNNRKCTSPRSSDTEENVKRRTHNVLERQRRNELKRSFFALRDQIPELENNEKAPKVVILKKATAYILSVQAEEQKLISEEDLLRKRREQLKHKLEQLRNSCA
# Procedure, shortened: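 After 24 h chemical treatment of HepG2 cells carrying multiplexed cis-regulated reporter constructs, reporter transcripts quantified by RT-PCR and capillary electrophoresis of fluorescent fragments. Gain or loss fitted against DMSO baseline.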
# [3] = ATG_NF_kB_CIS: Attagene CIS-FACTORIAL HepG2 Assay for human Nuclear Factor Kappa B (NF-kB) (AID 2282991); conditions: HepG2 Attagene cis-factorial NF-kB reporter mRNA; actives raise or lower the signal
# Procedure, shortened: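 HepG2, transient multi-reporter transfection, cis promoter elements (endogenous TFs). 24 h exposure. Total RNA → RT → PCR → 6-FAM label → HpaI → CE. Gain/loss vs DMSO.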
# [4] = ATG_NRF2_ARE_CIS: Attagene CIS-FACTORIAL HepG2 Assay for human Nuclear Factor Erythroid 2 Related Factor 2 (NFR2) response to Antioxidant Response Elements (ARE) (AID 2282992); conditions: HepG2 Attagene ARE/NRF2 reporter, transcription factor activity; actives raise or lower the signal
# Procedure, shortened: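 Endogenous transcription factor activity in human liver HepG2 cells is tracked via a cis-element-driven reporter within a multiplexed set. mRNA induction is read by RT-PCR and capillary electrophoresis after 24 h, with DMSO as baseline.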
# [5] = ATG_Oct_MLP_CIS: Attagene CIS-FACTORIAL HepG2 Assay for human Octamer-Binding Transcription Factor (Oct) (AID 2282993); conditions: HepG2 Attagene cis-factorial Oct reporter, mRNA; actives raise or lower the signal
# Procedure, shortened: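 After 24 h compound exposure, transfected HepG2 cells were lysed for total RNA; reporter-specific cDNA was PCR-amplified, fluorescently labelled and sized by capillary electrophoresis. Bidirectional curve fitting used DMSO as baseline.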
# [6] = target: Cellular tumor antigen p53 (Homo sapiens) (UniProt P04637); assay: ATG_p53_CIS: Attagene CIS-FACTORIAL HepG2 Assay for human p53 Transcription Factor (AID 2282994); conditions: HepG2 p53 cis-element reporter, Attagene mRNA; actives raise or lower the signal
# Sequence of Cellular tumor antigen p53 (Homo sapiens) (P04637 whole entry, looked up, the tested form may be a part): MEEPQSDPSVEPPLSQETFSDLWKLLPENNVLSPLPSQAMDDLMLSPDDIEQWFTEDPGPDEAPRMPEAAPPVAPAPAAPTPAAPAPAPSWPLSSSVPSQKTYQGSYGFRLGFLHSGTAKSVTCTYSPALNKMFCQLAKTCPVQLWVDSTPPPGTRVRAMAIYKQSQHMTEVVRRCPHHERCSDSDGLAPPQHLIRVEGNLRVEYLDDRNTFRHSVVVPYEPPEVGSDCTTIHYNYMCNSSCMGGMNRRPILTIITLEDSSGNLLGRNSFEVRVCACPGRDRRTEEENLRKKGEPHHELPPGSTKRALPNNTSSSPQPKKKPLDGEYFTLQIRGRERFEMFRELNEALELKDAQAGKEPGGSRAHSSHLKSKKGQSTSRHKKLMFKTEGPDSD
# Procedure, shortened: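 Steps: transfect HepG2 with multiplexed cis reporter constructs; dose chemicals 24 h; extract RNA, reverse-transcribe, PCR-amplify reporter sequences; FAM-label, HpaI-digest, resolve fragments by CE. Activity fitted both directions relative to DMSO.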
# [7] = BSK_3C_TissueFactor: BioMAP Diversity Plus: 3C Assay for Tissue Factor Biomarker Activity (AID 2282997); conditions: BioMAP 3C HUVEC, tissue factor biomarker readout; actives raise or lower the signal
# Procedure, shortened: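 Readout: Tissue Factor ELISA. Cells: human primary umbilical vein endothelium. Time: 24 h after dosing. Analysis: bidirectional fit, DMSO baseline.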
# [8] = BSK_3C_uPAR: BioMAP Diversity Plus: 3C Assay for Urokinase-type plasminogen activator receptor (uPAR) Biomarker Activity (AID 2282998); conditions: BioMAP 3C HUVEC, uPAR biomarker ELISA; actives raise or lower the signal
# Procedure, shortened: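 Values derive from bidirectional curve fitting relative to DMSO, which served as baseline of activity. uPAR was measured by ELISA in human umbilical vein endothelial primary cultures 24 h after compound addition.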
# [9] = BSK_3C_VCAM1: BioMAP Diversity Plus: 3C Assay for Vascular cell adhesion molecule 1 (VCAM1) Biomarker Activity (AID 2282999); conditions: BioMAP 3C HUVEC, VCAM1 ELISA, cytokine-stimulated; actives raise or lower the signal
# Procedure, shortened: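 Activity fitted in both directions relative to DMSO, with ELISA measurement of the surface marker on primary HUVEC (3C) at 24 h post-treatment; parallel SRB staining (0.1% SRB, TCA-fixed, 560 nm) flagged overt cytotoxicity.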
# [10] = BSK_4H_Eotaxin3: BioMAP Diversity Plus: 4H Assay for Eotaxin 3 Biomarker Activity (AID 2283000); conditions: primary human endothelial cells (HUVEC); actives raise or lower the signal;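 for outcome: CCL26 protein level quantified by ELISA in parallel with SRB cytotoxicity check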
# Procedure, shortened: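 HUVEC, 24 h post-dose, ELISA for Eotaxin-3/CCL26. Gain or loss of signal fitted bidirectionally vs DMSO baseline.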
# [11] = target: human Peroxisome Proliferator-activated Receptor alpha (PPARa), PPARA (gene 5465) (UniProt Q07869); assay: ATG_PPARa_TRANS: Attagene TRANS-FACTORIAL HepG2 Assay for human Peroxisome Proliferator-activated Receptor alpha (PPARa) (AID 2283001; active = hit-call score of the fitted dose curve at least 0.9, where 1 is the maximum;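 for AC50: potency for gain of reporter signal over DMSO so agonist or activator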)
# Sequence of human Peroxisome Proliferator-activated Receptor alpha (PPARa), PPARA (gene 5465) (Q07869 whole entry, looked up, the tested form may be a part): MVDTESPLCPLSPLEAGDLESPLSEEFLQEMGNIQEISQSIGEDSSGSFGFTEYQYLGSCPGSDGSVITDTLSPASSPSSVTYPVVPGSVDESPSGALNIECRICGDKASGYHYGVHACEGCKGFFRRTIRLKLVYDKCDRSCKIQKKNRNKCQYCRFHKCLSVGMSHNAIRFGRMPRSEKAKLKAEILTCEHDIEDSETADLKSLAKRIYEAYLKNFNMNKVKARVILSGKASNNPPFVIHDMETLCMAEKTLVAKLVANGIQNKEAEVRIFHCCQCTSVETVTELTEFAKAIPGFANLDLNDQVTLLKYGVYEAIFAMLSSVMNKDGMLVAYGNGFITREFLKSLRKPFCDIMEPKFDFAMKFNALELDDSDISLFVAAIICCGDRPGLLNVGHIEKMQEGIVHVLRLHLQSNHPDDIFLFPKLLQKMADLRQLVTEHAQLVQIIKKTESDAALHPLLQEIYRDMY
# Procedure, shortened: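 Reporter transcripts quantified by RT-PCR plus capillary electrophoresis after 24 h treatment, fitted upward relative to DMSO. Cells: human HepG2 transiently carrying multiple GAL4-UAS reporter units driven by NR-Gal4 chimeras.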
# [12] = target: human Peroxisome Proliferator-activated Receptor delta (PPARd), PPARD (gene 5467) (UniProt Q03181); assay: ATG_PPARd_TRANS: Attagene TRANS-FACTORIAL HepG2 Assay for human Peroxisome Proliferator-activated Receptor delta (PPARd) (AID 2283002; active = hit-call score of the fitted dose curve at least 0.9, where 1 is the maximum)
# Sequence of human Peroxisome Proliferator-activated Receptor delta (PPARd), PPARD (gene 5467) (Q03181 whole entry, looked up, the tested form may be a part): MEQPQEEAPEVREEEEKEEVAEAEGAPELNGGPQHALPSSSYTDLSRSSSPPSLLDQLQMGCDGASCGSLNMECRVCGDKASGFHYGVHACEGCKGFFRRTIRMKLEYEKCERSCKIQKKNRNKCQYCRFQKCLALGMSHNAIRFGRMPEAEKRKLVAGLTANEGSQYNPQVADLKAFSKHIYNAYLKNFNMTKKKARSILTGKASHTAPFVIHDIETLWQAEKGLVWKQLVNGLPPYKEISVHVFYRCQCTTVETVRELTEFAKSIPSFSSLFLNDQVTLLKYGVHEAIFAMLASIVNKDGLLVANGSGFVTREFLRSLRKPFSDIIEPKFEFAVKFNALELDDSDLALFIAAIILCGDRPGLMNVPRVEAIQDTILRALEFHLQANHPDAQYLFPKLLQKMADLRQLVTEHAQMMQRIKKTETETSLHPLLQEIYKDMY
# Procedure, shortened: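 Read-out is induced reporter mRNA, quantified by RT-PCR with fluorescent labelling and capillary electrophoresis after 24 h dosing. Cells are HepG2 transiently carrying multiple GAL4-UAS reporter units driven by exogenous NR-GAL4 chimeras; DMSO serves as baseline.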
# [13] = read-out: Intercellular Adhesion Molecule 1 (ICAM1), ICAM1 (gene 3383); assay: BSK_3C_ICAM1: BioMAP Diversity Plus: 3C Assay for Intercellular Adhesion Molecule 1 (ICAM1) Biomarker Activity (AID 2283003); conditions: primary human endothelial cells (HUVEC); actives raise or lower the signal
# Procedure, shortened: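 Chemicals are dosed onto primary human umbilical vein endothelium (3C system). After 24 h, ICAM-1 is measured by ELISA, and responses are fitted bidirectionally relative to DMSO.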
# [14] = BSK_3C_Proliferation: Cell Proliferation Assessment in the BioMAP Diversity Plus: 3C Assay (AID 2283006); conditions: primary human endothelial cells (HUVEC);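 for AC50: potency may reflect either rise or fall in cell number versus DMSO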
# Procedure, shortened: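 Cells (human umbilical vein endothelial, sub-confluent) receive test chemical; after 48 h they are fixed in 10% trichloroacetic acid, stained with 0.1% SRB and read at 560 nm. Activity is referenced to DMSO, fitting increases and decreases.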
# [15] = target: Peroxisome proliferator-activated receptor gamma (Homo sapiens) (UniProt P37231); assay: ATG_PPARg_TRANS: Attagene TRANS-FACTORIAL HepG2 Assay for human Peroxisome Proliferator-activated Receptor-gamma (PPARg) (AID 2283007; active = hit-call score of the fitted dose curve at least 0.9, where 1 is the maximum)
# Sequence of Peroxisome proliferator-activated receptor gamma (Homo sapiens) (P37231 whole entry, looked up): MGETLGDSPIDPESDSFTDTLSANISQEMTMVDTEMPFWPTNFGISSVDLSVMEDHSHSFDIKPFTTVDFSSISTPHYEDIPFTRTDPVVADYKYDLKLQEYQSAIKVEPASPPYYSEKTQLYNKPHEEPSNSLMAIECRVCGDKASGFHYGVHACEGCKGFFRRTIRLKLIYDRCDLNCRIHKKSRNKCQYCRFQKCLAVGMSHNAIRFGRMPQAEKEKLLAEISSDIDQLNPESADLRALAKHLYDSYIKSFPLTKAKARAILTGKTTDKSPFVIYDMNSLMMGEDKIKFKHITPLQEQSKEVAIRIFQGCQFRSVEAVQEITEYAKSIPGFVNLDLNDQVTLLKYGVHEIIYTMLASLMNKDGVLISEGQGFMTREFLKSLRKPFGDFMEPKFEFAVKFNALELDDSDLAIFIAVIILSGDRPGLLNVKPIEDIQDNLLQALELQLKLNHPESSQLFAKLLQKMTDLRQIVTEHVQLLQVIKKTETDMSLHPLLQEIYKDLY
# Procedure, shortened: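 Multiplexed reporter transcription units in HepG2, 24 h dosing, reporter transcripts quantified by fluorescent RT-PCR and capillary electrophoresis. Increase over DMSO scored.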
# [16] = target: Nuclear receptor subfamily 1 group I member 2 (Homo sapiens) (UniProt O75469); assay: ATG_PXR_TRANS: Attagene TRANS-FACTORIAL HepG2 Assay for human Pregnane X Receptor (PXR) (AID 2283008; active = hit-call score of the fitted dose curve at least 0.9, where 1 is the maximum)
# Sequence of Nuclear receptor subfamily 1 group I member 2 (Homo sapiens) (O75469 whole entry, looked up, the tested form may be a part): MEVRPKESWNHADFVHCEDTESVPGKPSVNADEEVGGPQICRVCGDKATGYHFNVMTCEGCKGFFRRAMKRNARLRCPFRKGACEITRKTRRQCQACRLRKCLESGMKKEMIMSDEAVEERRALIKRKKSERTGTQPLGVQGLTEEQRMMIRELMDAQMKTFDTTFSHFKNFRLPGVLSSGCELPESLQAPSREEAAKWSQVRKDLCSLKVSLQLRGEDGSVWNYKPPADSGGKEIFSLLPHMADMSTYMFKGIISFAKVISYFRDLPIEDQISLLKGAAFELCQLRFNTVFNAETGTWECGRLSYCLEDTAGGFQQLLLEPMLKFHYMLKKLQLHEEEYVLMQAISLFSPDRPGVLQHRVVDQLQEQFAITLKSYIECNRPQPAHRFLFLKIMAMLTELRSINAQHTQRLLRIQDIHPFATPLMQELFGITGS
# Procedure, shortened: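 HepG2 transfected (FuGene 6) with GAL4-UAS reporter units + PXR-Gal4 chimera; dosed 24 h. Total RNA → oligo(dT) RT → PCR → 6-FAM primer extension → HpaI cut → CE. Gain-of-signal vs DMSO.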
# [17] = target: Retinoic acid receptor alpha (Homo sapiens) (UniProt P10276); assay: ATG_RARa_TRANS: Attagene TRANS-FACTORIAL HepG2 Assay for human Retinoic Acid Receptor alpha (RARa) (AID 2283005; active = hit-call score of the fitted dose curve at least 0.9, where 1 is the maximum)
# Sequence of Retinoic acid receptor alpha (Homo sapiens) (P10276 whole entry, looked up, the tested form may be a part): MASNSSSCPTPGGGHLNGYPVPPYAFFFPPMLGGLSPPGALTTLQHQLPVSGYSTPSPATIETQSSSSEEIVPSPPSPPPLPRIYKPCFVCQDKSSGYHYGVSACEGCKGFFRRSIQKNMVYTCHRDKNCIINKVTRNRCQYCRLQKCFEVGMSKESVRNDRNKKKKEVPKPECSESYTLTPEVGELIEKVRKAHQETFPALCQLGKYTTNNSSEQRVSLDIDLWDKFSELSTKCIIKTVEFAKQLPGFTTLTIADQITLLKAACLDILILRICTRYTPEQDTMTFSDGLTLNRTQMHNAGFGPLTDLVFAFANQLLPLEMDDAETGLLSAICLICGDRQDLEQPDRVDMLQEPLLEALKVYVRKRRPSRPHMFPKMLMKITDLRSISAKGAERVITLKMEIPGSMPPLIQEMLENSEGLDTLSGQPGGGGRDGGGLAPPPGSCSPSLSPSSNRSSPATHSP
# Procedure, shortened: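 Reporter transcripts, measured by RT-PCR with fluorescent labeling and capillary electrophoresis after 24 h dosing, reflect activity of an exogenous human RARa–GAL4 fusion in transiently transfected HepG2. Fitted for increase relative to DMSO.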
# [18] = target: human RAR-related Orphan Receptor gamma (RORg), RORC (gene 6097) (UniProt P51449); assay: ATG_RORg_TRANS: Attagene TRANS-FACTORIAL HepG2 Assay for human RAR-related Orphan Receptor gamma (RORg) (AID 2283011; active = hit-call score of the fitted dose curve at least 0.9, where 1 is the maximum)
# Sequence of human RAR-related Orphan Receptor gamma (RORg), RORC (gene 6097) (P51449 whole entry, looked up, the tested form may be a part): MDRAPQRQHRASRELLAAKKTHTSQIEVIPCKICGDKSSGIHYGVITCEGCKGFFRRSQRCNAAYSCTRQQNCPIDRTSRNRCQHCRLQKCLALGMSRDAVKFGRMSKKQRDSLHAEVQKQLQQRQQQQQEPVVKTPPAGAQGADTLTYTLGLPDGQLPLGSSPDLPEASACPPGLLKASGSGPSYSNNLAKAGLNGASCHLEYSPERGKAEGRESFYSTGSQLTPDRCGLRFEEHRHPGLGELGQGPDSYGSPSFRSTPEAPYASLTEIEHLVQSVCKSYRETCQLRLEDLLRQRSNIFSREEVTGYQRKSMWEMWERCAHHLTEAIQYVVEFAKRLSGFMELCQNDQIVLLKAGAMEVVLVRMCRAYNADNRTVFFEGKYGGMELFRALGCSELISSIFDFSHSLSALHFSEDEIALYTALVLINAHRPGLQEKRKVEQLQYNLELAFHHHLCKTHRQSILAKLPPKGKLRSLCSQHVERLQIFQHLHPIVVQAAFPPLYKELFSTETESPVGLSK
# Procedure, shortened: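 Readout: reporter transcript induction (RT-PCR, fluorescent primer extension, capillary electrophoresis) after 24 h compound exposure of transiently transfected HepG2 cells carrying a RORg-Gal4 chimera and GAL4-UAS reporters; DMSO served as baseline, with increasing signal fitted.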
# [19] = target: human Retinoic Acid Receptor beta (RARb), RARB (gene 5915) (UniProt P10826); assay: ATG_RARb_TRANS: Attagene TRANS-FACTORIAL HepG2 Assay for human Retinoic Acid Receptor beta (AID 2283004; active = hit-call score of the fitted dose curve at least 0.9, where 1 is the maximum)
# Sequence of human Retinoic Acid Receptor beta (RARb), RARB (gene 5915) (P10826 whole entry, looked up, the tested form may be a part): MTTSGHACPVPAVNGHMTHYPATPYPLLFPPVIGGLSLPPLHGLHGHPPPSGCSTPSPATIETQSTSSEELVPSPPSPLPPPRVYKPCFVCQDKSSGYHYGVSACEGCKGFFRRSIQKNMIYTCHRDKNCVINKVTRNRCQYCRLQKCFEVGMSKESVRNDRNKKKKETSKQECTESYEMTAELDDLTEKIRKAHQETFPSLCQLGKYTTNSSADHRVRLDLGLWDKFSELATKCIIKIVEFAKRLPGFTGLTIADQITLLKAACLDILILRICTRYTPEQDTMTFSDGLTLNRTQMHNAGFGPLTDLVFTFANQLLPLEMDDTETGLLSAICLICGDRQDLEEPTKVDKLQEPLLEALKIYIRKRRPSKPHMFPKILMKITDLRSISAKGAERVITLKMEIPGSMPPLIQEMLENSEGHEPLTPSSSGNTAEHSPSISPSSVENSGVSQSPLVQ
# Procedure, shortened: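 HepG2 cells transiently transfected with multiplexed GAL4-UAS reporter units expressing chimeric NR–Gal4 fusions; 24 h compound exposure. Reporter mRNA quantified by RT-PCR, 6-FAM labelling, HpaI digestion and capillary electrophoresis; gain-of-signal fitted against DMSO baseline.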
# [20] = target: human Retinoic Acid Receptor gamma (RARg), RARG (gene 5916) (UniProt P13631); assay: ATG_RARg_TRANS: Attagene TRANS-FACTORIAL HepG2 Assay for human Retinoic Acid Receptor gamma (RARg) (AID 2283009; active = hit-call score of the fitted dose curve at least 0.9, where 1 is the maximum)
# Sequence of human Retinoic Acid Receptor gamma (RARg), RARG (gene 5916) (P13631 whole entry, looked up, the tested form may be a part): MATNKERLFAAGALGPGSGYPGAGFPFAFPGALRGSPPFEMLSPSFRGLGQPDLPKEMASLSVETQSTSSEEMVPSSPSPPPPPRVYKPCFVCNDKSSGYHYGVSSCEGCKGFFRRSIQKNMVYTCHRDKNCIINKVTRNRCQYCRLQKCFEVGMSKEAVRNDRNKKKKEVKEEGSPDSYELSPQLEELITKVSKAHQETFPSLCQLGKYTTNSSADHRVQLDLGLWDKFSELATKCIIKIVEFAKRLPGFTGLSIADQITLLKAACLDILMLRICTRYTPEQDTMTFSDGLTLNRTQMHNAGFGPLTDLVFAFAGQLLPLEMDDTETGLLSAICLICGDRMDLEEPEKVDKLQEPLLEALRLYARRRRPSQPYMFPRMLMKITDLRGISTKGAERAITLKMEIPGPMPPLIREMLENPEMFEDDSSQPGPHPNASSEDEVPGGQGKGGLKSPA
# Procedure, shortened: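 TRANS format measured activity of exogenous NR-GAL4 fusion (RARg) in transfected HepG2 liver cells after 24 h dosing. Induced reporter RNA was detected by RT-PCR/capillary electrophoresis fluorescence, analysed in the positive direction against DMSO.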
structure (smiles),measurement,setting,value
CCCCCCC(CCCCCCCCCCC(=O)OCC(COC(C)=O)OC(C)=O)OC(C)=O (stereo unspecified),outcome,[1],inactive
same,outcome,[2],inactive
same,outcome,[3],inactive
same,outcome,[4],inactive
same,outcome,[5],inactive
same,outcome,[6],inactive
same,outcome,[7],inactive
same,outcome,[8],inactive
same,outcome,[9],inactive
same,outcome,[10],inactive
same,AC50,[11],13.8 µM (active)
same,outcome,[12],inactive
same,outcome,[13],inactive
same,AC50,[14],10 µM (active)
same,AC50,[15],50 µM (active)
same,outcome,[16],inactive
CCCCCCCCCCCCCCCCO,outcome,[1],inactive
same,outcome,[2],inactive
same,outcome,[3],inactive
same,outcome,[4],inactive
same,outcome,[5],inactive
same,outcome,[7],inactive
same,outcome,[8],inactive
same,outcome,[9],inactive
same,outcome,[10],inactive
same,outcome,[11],inactive
same,outcome,[12],inactive
same,outcome,[13],inactive
same,outcome,[17],inactive
same,outcome,[14],inactive
same,outcome,[15],inactive
same,outcome,[18],inactive
CCN(CC)CCOc1ccc(C(=C(Cl)c2ccccc2)c2ccccc2)cc1,AC50,[1],14.8 µM (active)
same,outcome,[1],inactive
same,outcome,[2],inactive
same,outcome,[3],inactive
same,AC50,[5],7.1 µM (active)
same,outcome,[5],inactive
same,AC50,[7],13.5 µM (active)
same,AC50,[8],6.51 µM (active)
same,AC50,[9],13.8 µM (active)
same,AC50,[10],12.4 µM (active)
same,outcome,[11],inactive
same,outcome,[12],inactive
same,AC50,[13],13.7 µM (active)
same,outcome,[19],inactive
same,outcome,[17],inactive
same,AC50,[14],2.92 µM (active)
same,outcome,[15],inactive
same,outcome,[20],inactive
same,outcome,[18],inactive
CCCCOC(=O)CCCCC(=O)OCCCC,outcome,[1],inactive
same,outcome,[2],inactive
same,outcome,[3],inactive
same,outcome,[4],inactive
same,outcome,[5],inactive
same,outcome,[7],inactive
same,outcome,[8],inactive
same,outcome,[9],inactive
same,outcome,[10],inactive
same,outcome,[11],inactive
same,outcome,[12],inactive
same,outcome,[13],inactive
same,outcome,[14],inactive
same,outcome,[15],inactive
same,outcome,[16],inactive
